Outcome and AC50 data for four compounds are collected here from PubChem BioAssay (EPA / NIEHS).

Assay [1] in a line: ATG_NFI_CIS: Attagene CIS-FACTORIAL HepG2 Assay for human Nuclear Factor I (NFI) (AID 2282989). The note with it: HepG2 cis-regulatory reporter, NFI response element transcription; actives raise or lower the signal. In outline:
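HepG2 cells transiently transfected with cis-element-driven multiplexed reporter transcription units, dosed for 24 h. Reporter mRNA quantified by RT-PCR, fluorescent labelling, HpaI digestion and capillary electrophoresis; bidirectional fit versus DMSO baseline.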

In assay [2] the target is Myc proto-oncogene protein (Homo sapiens) (UniProt P01106). Put plainly: ATG_Myc_CIS: Attagene CIS-FACTORIAL HepG2 Assay for human Myelocytomatosis (Myc) Proto-Oncogene Transcription Factor (AID 2282990). The note with it: HepG2, Attagene cis-reporter transcription factor activity; actives raise or lower the signal. Put shortly:
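HepG2, transient MRTU transfection (cis promoters, endogenous TFs); 24 h dosing; TriZol RNA → oligo(dT) RT → PCR → 6-FAM primer extension → HpaI cut → CE. Bidirectional fit vs DMSO.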

The nature of assay [3]: ATG_NF_kB_CIS: Attagene CIS-FACTORIAL HepG2 Assay for human Nuclear Factor Kappa B (NF-kB) (AID 2282991). Conditions: HepG2 Attagene cis-factorial NF-kB reporter mRNA; actives raise or lower the signal. Put shortly:
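Multiplexed cis-reporter assay in transiently transfected HepG2. 24 h treatment; RNA isolated, RT-PCR, labelled fragments resolved by CE. DMSO baseline.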

Assay [4] is described as follows: ATG_NRF2_ARE_CIS: Attagene CIS-FACTORIAL HepG2 Assay for human Nuclear Factor Erythroid 2 Related Factor 2 (NFR2) response to Antioxidant Response Elements (ARE) (AID 2282992). The note with it: HepG2 Attagene ARE/NRF2 reporter, transcription factor activity; actives raise or lower the signal. In outline:
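Endogenous transcription factor activity read out as reporter transcript levels (RT-PCR plus capillary electrophoresis, fluorescence) in transiently transfected HepG2 cells. Measured at 24 h after dosing; gain or loss of signal fitted versus DMSO.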

Assay [5] is described as follows: ATG_Oct_MLP_CIS: Attagene CIS-FACTORIAL HepG2 Assay for human Octamer-Binding Transcription Factor (Oct) (AID 2282993). The note with it: HepG2 Attagene cis-factorial Oct reporter, mRNA; actives raise or lower the signal. In outline:
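HepG2 cells transiently transfected with cis-promoter-driven multiplexed reporter transcription units, dosed for 24 h. Reporter mRNA quantified by RT-PCR, fluorescent labelling, HpaI digestion and capillary electrophoresis; bidirectional fits versus DMSO baseline.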

The target in assay [6] is Cellular tumor antigen p53 (Homo sapiens) (UniProt P04637). Put plainly: ATG_p53_CIS: Attagene CIS-FACTORIAL HepG2 Assay for human p53 Transcription Factor (AID 2282994). Conditions: HepG2 p53 cis-element reporter, Attagene mRNA; actives raise or lower the signal. Put shortly:
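Endogenous p53 activity read in transiently transfected HepG2 from a cis-element-driven reporter transcript after 24 h exposure. RNA reverse-transcribed, PCR-amplified, fluorescently labelled and sized by capillary electrophoresis; gain or loss fitted against DMSO baseline.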

Assay [7] can be described thus: BSK_3C_TissueFactor: BioMAP Diversity Plus: 3C Assay for Tissue Factor Biomarker Activity (AID 2282997). Conditions: BioMAP 3C HUVEC, tissue factor biomarker readout; actives raise or lower the signal. In outline:
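In this endothelial system, HUVEC are treated for 24 h and Tissue Factor is assessed by ELISA, normalised to DMSO.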

Assay [8] in a line: BSK_3C_uPAR: BioMAP Diversity Plus: 3C Assay for Urokinase-type plasminogen activator receptor (uPAR) Biomarker Activity (AID 2282998). Conditions: BioMAP 3C HUVEC, uPAR biomarker ELISA; actives raise or lower the signal. Put shortly: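 Human umbilical vein endothelial primary cells were exposed to test chemical for 24 h. Cell-surface uPAR was then quantified by ELISA, and responses were fitted bidirectionally against DMSO as negative control and baseline.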
A general note: In an ELISA, binding on a coated surface is turned into a signal by an enzyme label.

Assay [9] can be described thus: BSK_3C_VCAM1: BioMAP Diversity Plus: 3C Assay for Vascular cell adhesion molecule 1 (VCAM1) Biomarker Activity (AID 2282999). The note with it: BioMAP 3C HUVEC, VCAM1 ELISA, cytokine-stimulated; actives raise or lower the signal. Put shortly: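 Activity fitted in both directions relative to DMSO, with ELISA measurement of the surface marker on primary HUVEC (3C) at 24 h post-treatment; parallel SRB staining (0.1% SRB, TCA-fixed, 560 nm) flagged overt cytotoxicity.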

The nature of assay [10]: BSK_4H_Eotaxin3: BioMAP Diversity Plus: 4H Assay for Eotaxin 3 Biomarker Activity (AID 2283000).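 As to Outcome: CCL26 protein level quantified by ELISA in parallel with SRB cytotoxicity check.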 Conditions: primary human endothelial cells (HUVEC); actives raise or lower the signal. In outline: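 ELISA quantitation of CCL26 (Eotaxin-3) protein from chemically dosed human vascular endothelial cells at 24 h; increases and decreases both scored relative to DMSO-treated baseline.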

Assay [11] has as its target human Peroxisome Proliferator-activated Receptor alpha (PPARa), PPARA (gene 5465) (UniProt Q07869). Nature of the assay: ATG_PPARa_TRANS: Attagene TRANS-FACTORIAL HepG2 Assay for human Peroxisome Proliferator-activated Receptor alpha (PPARa) (AID 2283001; active = hit-call score of the fitted dose curve at least 0.9, where 1 is the maximum). Put shortly:
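Reporter transcripts quantified by RT-PCR plus capillary electrophoresis after 24 h treatment, fitted upward relative to DMSO. Cells: human HepG2 transiently carrying multiple GAL4-UAS reporter units driven by NR-Gal4 chimeras.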

Read-out in assay [12]: Intercellular Adhesion Molecule 1 (ICAM1), ICAM1 (gene 3383)
Nature of the assay: BSK_3C_ICAM1: BioMAP Diversity Plus: 3C Assay for Intercellular Adhesion Molecule 1 (ICAM1) Biomarker Activity (AID 2283003). The note with it: primary human endothelial cells (HUVEC); actives raise or lower the signal. In outline:
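ELISA readout of ICAM1 in human umbilical vein endothelial cells in the 3C system, taken 24 h post-dose. Gain or loss of signal versus DMSO was fitted in both directions, with SRB total-protein staining run in parallel.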

Assay [13] deals with Retinoic acid receptor alpha (Homo sapiens) (UniProt P10276). Nature of the assay: ATG_RARa_TRANS: Attagene TRANS-FACTORIAL HepG2 Assay for human Retinoic Acid Receptor alpha (RARa) (AID 2283005; active = hit-call score of the fitted dose curve at least 0.9, where 1 is the maximum). In outline: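 Reporter transcripts, measured by RT-PCR with fluorescent labeling and capillary electrophoresis after 24 h dosing, reflect activity of an exogenous human RARa–GAL4 fusion in transiently transfected HepG2. Fitted for increase relative to DMSO.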
Chain of Retinoic acid receptor alpha (Homo sapiens) (P10276 whole entry, looked up, the tested form may be a part): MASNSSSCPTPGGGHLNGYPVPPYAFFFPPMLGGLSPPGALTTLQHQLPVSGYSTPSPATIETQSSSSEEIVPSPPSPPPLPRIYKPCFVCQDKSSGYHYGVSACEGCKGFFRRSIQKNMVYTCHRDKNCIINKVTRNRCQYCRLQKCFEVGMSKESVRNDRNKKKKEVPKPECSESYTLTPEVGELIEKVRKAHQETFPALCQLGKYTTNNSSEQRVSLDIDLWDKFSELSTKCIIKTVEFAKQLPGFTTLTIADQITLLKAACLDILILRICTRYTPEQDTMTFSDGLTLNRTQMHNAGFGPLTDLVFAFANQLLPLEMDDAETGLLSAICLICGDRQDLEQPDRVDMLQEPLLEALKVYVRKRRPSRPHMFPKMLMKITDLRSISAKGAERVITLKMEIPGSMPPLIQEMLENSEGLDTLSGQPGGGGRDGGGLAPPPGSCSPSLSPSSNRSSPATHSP

A short description of assay [14]: BSK_3C_Proliferation: Cell Proliferation Assessment in the BioMAP Diversity Plus: 3C Assay (AID 2283006).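 As to AC50: potency may reflect either rise or fall in cell number versus DMSO.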 Conditions: primary human endothelial cells (HUVEC). In outline:
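Proliferation as total protein: sulforhodamine B (0.1%) stain of TCA-fixed subconfluent human umbilical vein endothelial cells, absorbance 560 nm, 48 h after dosing. Activity fitted in both directions against DMSO baseline.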

Assay [15] concerns the target Peroxisome proliferator-activated receptor gamma (Homo sapiens) (UniProt P37231). Put plainly: ATG_PPARg_TRANS: Attagene TRANS-FACTORIAL HepG2 Assay for human Peroxisome Proliferator-activated Receptor-gamma (PPARg) (AID 2283007; active = hit-call score of the fitted dose curve at least 0.9, where 1 is the maximum). Put shortly: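 Human hepatoma HepG2, transient MRTU transfection, 24 h treatment. mRNA reporter signal by RT-PCR plus capillary electrophoresis, fluorescence detection; fitted for increase over DMSO negative control.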

Assay [16] concerns the target Nuclear receptor subfamily 1 group I member 2 (Homo sapiens) (UniProt O75469). Put plainly: ATG_PXR_TRANS: Attagene TRANS-FACTORIAL HepG2 Assay for human Pregnane X Receptor (PXR) (AID 2283008; active = hit-call score of the fitted dose curve at least 0.9, where 1 is the maximum). In outline:
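Transactivation by exogenous PXR–GAL4 fusion measured as reporter transcript induction after 24 h compound treatment of transfected human HepG2 cells. Read-out via RT-PCR and capillary electrophoresis of labelled fragments, fitted upward relative to DMSO.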

Assay [17] deals with human Peroxisome Proliferator-activated Receptor delta (PPARd), PPARD (gene 5467) (UniProt Q03181). Nature of the assay: ATG_PPARd_TRANS: Attagene TRANS-FACTORIAL HepG2 Assay for human Peroxisome Proliferator-activated Receptor delta (PPARd) (AID 2283002; active = hit-call score of the fitted dose curve at least 0.9, where 1 is the maximum). In outline:
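Transient HepG2 transfection (multiple GAL4-UAS RTUs, chimeric receptor-Gal4); 24 h dosing; total RNA → oligo(dT) RT → PCR → 6-FAM primer extension → HpaI cut → CE. Positive direction vs DMSO.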

For assay [18], the target named is human Retinoic Acid Receptor beta (RARb), RARB (gene 5915) (UniProt P10826). Nature of the assay: ATG_RARb_TRANS: Attagene TRANS-FACTORIAL HepG2 Assay for human Retinoic Acid Receptor beta (AID 2283004; active = hit-call score of the fitted dose curve at least 0.9, where 1 is the maximum). Put shortly:
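Fluorescent capillary-electrophoresis detection of GAL4-UAS reporter mRNA defines the endpoint, with induction over DMSO-treated wells scored as activity. Transiently transfected human hepatoma HepG2 cells expressing exogenous NR–Gal4 proteins are exposed to test chemicals for 24 h.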

The target of assay [19] is human Retinoic Acid Receptor gamma (RARg), RARG (gene 5916) (UniProt P13631). Put plainly: ATG_RARg_TRANS: Attagene TRANS-FACTORIAL HepG2 Assay for human Retinoic Acid Receptor gamma (RARg) (AID 2283009; active = hit-call score of the fitted dose curve at least 0.9, where 1 is the maximum). In outline:
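Transactivation of exogenous RARg-Gal4 fusion measured as reporter transcript induction after 24 h in transfected HepG2 cells. RNA reverse-transcribed, amplified, fluorescently labeled and resolved by capillary electrophoresis; increase relative to DMSO.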

Assay [20] concerns the target human RAR-related Orphan Receptor beta (RORb), RORB (gene 6096) (UniProt Q92753). Put plainly: ATG_RORb_TRANS: Attagene TRANS-FACTORIAL HepG2 Assay for human RAR-related Orphan Receptor beta (RORb) (AID 2283010; active = hit-call score of the fitted dose curve at least 0.9, where 1 is the maximum). In outline:
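Read-out is reporter mRNA induction, quantified by RT-PCR with fluorescent capillary electrophoresis, 24 h post-dose in transiently transfected HepG2 expressing exogenous NR-Gal4 chimera. Activity fitted upward versus DMSO.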

Records with an inconclusive call do not appear. Calls of active or inactive are those of the source. The calls were made as follows, unless noted: active = hit-call score of the fitted dose curve at least 0.9, where 1 is the maximum; inactive = score below 0.9.

Chain of Nuclear receptor subfamily 1 group I member 2 (Homo sapiens) (O75469 whole entry, looked up, the tested form may be a part): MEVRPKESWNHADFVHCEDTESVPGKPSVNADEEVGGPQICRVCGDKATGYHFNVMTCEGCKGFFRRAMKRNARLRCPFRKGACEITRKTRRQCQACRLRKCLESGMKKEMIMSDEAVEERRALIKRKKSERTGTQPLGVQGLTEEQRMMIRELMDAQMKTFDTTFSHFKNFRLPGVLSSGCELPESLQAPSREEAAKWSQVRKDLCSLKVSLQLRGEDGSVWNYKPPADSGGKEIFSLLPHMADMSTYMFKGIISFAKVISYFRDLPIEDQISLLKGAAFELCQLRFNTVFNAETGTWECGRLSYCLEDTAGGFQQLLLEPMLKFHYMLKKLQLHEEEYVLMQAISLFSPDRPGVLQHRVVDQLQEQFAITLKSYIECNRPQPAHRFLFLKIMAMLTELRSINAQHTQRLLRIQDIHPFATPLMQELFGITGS
Chain of human Peroxisome Proliferator-activated Receptor alpha (PPARa), PPARA (gene 5465) (Q07869 whole entry, looked up, the tested form may be a part): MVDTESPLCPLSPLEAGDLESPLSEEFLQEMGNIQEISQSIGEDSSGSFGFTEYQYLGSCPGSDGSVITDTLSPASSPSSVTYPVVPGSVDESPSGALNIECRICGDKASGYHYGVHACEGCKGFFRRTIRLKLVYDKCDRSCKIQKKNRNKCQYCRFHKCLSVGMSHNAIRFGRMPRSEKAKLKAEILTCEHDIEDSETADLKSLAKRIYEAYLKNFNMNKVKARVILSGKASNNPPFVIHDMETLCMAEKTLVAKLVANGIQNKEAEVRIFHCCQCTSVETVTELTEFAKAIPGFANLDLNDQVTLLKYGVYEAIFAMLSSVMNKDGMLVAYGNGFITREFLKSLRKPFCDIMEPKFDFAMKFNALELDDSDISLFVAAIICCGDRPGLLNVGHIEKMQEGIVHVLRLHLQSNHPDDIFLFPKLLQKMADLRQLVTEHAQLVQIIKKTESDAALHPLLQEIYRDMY
Chain of human Retinoic Acid Receptor gamma (RARg), RARG (gene 5916) (P13631 whole entry, looked up, the tested form may be a part): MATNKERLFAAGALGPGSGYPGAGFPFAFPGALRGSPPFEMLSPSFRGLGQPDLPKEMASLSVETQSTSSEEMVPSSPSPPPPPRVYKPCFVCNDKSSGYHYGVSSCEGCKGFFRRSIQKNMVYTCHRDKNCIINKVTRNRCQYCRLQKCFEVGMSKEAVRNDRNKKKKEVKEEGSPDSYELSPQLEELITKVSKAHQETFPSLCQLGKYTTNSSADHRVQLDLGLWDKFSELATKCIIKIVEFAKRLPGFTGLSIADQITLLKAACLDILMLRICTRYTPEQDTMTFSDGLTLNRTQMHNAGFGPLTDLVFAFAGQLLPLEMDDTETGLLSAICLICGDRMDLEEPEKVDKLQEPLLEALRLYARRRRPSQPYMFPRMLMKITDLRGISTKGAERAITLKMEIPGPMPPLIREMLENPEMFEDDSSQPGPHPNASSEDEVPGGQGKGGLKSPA
Chain of Myc proto-oncogene protein (Homo sapiens) (P01106 whole entry, looked up): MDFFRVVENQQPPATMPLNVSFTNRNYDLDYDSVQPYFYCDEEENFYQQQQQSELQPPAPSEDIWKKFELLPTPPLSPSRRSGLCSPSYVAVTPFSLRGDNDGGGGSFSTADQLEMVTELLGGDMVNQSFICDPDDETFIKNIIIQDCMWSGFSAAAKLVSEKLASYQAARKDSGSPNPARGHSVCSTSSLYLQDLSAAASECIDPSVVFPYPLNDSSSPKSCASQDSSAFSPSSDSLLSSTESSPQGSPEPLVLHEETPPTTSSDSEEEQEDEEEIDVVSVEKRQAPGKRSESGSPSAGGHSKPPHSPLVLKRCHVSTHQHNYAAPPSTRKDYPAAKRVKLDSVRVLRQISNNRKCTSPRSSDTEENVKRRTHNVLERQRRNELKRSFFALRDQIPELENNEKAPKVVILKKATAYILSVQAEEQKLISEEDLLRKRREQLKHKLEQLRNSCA
Chain of Cellular tumor antigen p53 (Homo sapiens) (P04637 whole entry, looked up): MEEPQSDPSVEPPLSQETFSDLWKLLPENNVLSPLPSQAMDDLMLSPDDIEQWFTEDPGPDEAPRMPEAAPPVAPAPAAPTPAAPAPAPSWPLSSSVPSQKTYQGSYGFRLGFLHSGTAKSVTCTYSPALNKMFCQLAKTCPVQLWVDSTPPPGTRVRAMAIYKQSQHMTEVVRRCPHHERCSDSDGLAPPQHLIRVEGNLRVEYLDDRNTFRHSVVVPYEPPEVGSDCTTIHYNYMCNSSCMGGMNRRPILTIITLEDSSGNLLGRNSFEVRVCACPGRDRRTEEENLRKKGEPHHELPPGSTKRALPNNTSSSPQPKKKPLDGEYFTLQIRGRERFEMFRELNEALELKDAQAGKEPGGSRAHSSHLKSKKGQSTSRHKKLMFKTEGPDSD
Chain of human Retinoic Acid Receptor beta (RARb), RARB (gene 5915) (P10826 whole entry, looked up, the tested form may be a part): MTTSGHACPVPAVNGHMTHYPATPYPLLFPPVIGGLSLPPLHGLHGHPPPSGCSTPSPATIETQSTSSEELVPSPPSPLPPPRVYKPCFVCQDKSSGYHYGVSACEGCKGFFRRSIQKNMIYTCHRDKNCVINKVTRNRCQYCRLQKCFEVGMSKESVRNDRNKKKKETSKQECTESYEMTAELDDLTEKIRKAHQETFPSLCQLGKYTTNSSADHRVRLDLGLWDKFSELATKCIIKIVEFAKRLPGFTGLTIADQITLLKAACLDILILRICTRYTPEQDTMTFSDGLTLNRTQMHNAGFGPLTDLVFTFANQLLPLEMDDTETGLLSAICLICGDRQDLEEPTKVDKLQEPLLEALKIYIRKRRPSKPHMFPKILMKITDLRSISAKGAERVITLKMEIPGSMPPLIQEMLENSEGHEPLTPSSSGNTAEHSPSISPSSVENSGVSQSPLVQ
Chain of human Peroxisome Proliferator-activated Receptor delta (PPARd), PPARD (gene 5467) (Q03181 whole entry, looked up, the tested form may be a part): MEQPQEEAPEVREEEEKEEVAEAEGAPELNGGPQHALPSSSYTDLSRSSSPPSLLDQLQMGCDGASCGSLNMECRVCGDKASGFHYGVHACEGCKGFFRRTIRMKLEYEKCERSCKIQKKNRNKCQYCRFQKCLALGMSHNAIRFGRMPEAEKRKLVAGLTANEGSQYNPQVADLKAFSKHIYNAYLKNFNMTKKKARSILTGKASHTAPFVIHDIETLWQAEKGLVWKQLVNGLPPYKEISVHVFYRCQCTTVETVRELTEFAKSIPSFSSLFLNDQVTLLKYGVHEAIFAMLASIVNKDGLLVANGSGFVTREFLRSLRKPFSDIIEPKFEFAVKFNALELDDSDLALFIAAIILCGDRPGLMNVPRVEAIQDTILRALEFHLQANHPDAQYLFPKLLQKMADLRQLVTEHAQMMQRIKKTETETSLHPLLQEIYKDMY
Chain of Peroxisome proliferator-activated receptor gamma (Homo sapiens) (P37231 whole entry, looked up): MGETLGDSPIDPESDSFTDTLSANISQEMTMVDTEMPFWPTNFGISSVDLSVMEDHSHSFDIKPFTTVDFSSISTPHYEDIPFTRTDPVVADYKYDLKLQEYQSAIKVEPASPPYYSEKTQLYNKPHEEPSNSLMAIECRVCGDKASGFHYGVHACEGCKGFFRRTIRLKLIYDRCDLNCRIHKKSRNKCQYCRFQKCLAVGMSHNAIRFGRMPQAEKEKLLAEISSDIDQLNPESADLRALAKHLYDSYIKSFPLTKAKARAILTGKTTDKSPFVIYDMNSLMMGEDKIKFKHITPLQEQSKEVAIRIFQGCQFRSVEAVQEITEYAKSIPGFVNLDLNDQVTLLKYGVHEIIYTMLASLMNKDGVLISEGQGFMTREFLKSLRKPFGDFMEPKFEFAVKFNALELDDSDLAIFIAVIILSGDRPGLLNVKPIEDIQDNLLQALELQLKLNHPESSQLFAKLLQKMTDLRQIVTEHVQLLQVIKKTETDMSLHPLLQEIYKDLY
Chain of human RAR-related Orphan Receptor beta (RORb), RORB (gene 6096) (Q92753 whole entry, looked up, the tested form may be a part): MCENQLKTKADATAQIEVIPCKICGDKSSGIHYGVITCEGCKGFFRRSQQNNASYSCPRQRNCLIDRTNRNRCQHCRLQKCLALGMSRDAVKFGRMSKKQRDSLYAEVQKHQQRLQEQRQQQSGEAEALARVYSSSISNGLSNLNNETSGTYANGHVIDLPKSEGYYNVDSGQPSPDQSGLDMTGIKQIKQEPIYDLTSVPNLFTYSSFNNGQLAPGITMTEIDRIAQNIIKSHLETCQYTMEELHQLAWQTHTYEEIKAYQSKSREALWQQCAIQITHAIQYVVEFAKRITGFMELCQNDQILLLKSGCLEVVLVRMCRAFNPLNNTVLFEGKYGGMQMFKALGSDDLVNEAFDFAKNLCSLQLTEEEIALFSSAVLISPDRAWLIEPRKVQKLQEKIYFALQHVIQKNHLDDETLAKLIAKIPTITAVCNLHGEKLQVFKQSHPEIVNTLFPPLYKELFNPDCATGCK

Turning to `CCOCN(C(=O)CCl)c1c(C)cccc1CC`, the result in assay [1], in [2], in assay [3], in assay [5], in assay [6] and in [7] was inactive. In addition, the outcome in [8], in [11], in assay [12], in [13] and in assay [16] was inactive. Besides, the AC50 – broadly, the midpoint of the concentration-response curve, whichever way the signal moves – in assay [4] was 1.21 µM (active); in assay [9], 14.3 µM (active); in assay [10], 35.3 µM (active); in assay [14], 15.5 µM (active); in assay [15] it was 1.23 µM (active).
In the case of `COc1nn(CSP(=S)(OC)OC)c(=O)s1`, the result in assay [1], in assay [3], in [6], in assay [7], in assay [8] and in assay [9] was inactive. Besides, the outcome in assay [10], in [11], in assay [17], in assay [12], in assay [18] and in assay [13] was inactive. In addition, the outcome in [14], in [16] and in assay [19] was inactive. For the same compound, the results for the AC50 in [4] and in [5] were 23.4 µM (active) and 18 µM (active), respectively.
`COP(=S)(OC)Oc1ccc(SC)c(C)c1`: the outcome in assay [1], in assay [2], in assay [3], in assay [5], in assay [6] and in [7] was inactive. In addition, the result in assay [8], in assay [9], in assay [10], in assay [11], in assay [17] and in assay [12] was inactive. For the same compound, the result in [18], in assay [14], in assay [19] and in [20] was inactive. Also, the AC50 in assay [4] is 15.5 µM (active); in [16], 39.3 µM (active).
As to `Cc1[nH]c(=O)n(C(C)(C)C)c(=O)c1Cl`, the call in assay [1], in assay [2], in assay [3], in assay [7], in [8] and in assay [9] was inactive. Moreover, the outcome in assay [12], in assay [18], in [13], in assay [14], in assay [16] and in assay [19] was inactive. In addition, the AC50 is 20.1 µM (active) in assay [4], 24.2 µM (active) in assay [5] and 11.7 µM (active) in assay [10].
